Inconclusive results are not listed. Activity calls are given as the source filed them. Calls follow the shape of the dose curve; as a rule, active = well fitted activation curve with a large enough effect; inconclusive = small, poorly fitted or top-dose-only effect; inactive = no such curve, though single readings can be large or run the other way.
Experiment: qHTS assay for re-activators of p53 using a Luc reporter: Hit Validation; also: nearly all actives have a fitted effect of over 75% in size; as to activation: 0% is about no effect
Details: p53-responsive luciferase reporter cells, luminescence, H1299 line expressing heat-sensitive Ala138Val p53; series mostly up to 46.1 µM; activation: at the top concentration
Summary of the method: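 Hit confirmation with a 1:5 dilution series, at 37 deg C for 24 hrs, in H1299 cells co-expressing temperature-sensitive p53-A138V and p53-responsive luciferase. Nocodazole served as control; luminescence read after 10 min with detection reagent.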
Potency is read from the fitted curve at half-maximal effect.

Potency, active:
OCc1cc(Br)ccc1OCc1nc2ccccc2s1 2910 nM
CCOc1ccc(NC(=O)c2cnsn2)cc1 2310 nM
Cc1ccc(Nc2nc(N)nc(CSc3nccn3C)n2)cc1 2310 nM
O=C(Oc1ccccc1/C=C\C(=O)c1cc2ccccc2o1)c1cccc(F)c1 206 nM
Cc1ccnc(NC(=O)c2sc3cc(Cl)ccc3c2Cl)c1 2910 nM
COc1ccc2cnn(CCOc3ccccc3)c(=O)c2c1OC 1030 nM

activation, inactive:
NC(=O)c1ccc(-n2c(CCC(=O)O)ccc2-c2cccs2)cc1 -8.33%
CNC(=S)N/N=C/c1cc(Br)cc(Br)c1O -9.38%
Cc1ccc(C)c(Oc2cc(NC(=O)CCCn3nc(C)c([N+](=O)[O-])c3C)cc([N+](=O)[O-])c2)c1 -32.8%
CCOc1ccc(S(=O)(=O)c2c(C(=O)c3ccc(C)cc3)cnc3cc4c(cc23)OCCO4)cc1 -37%
CCCCC(=O)N1CCCC(C)C1 (stereo unspecified) -10.4%
CN(C)CCN(CC1CCCN(Cc2ccccc2F)C1)C(=O)c1ccc(F)cc1 (stereo unspecified) 6.77%
O=C(CCc1nc(-c2ccccc2)no1)N1CCCC1 42.2%
CCOC(=O)N1CCN(S(=O)(=O)c2ccc(C(=O)NNc3nc4cc(C)cc(C)c4s3)cc2)CC1 6.68% [at 9.22 µM]
N#C/C(Cn1c[n+](NC(=O)Nc2ccccc2)cn1)=N/O 33.3%
Nn1cnnc1N/N=C\c1ccc(-c2ccccc2[N+](=O)[O-])o1 -84.4%
Cc1ccsc1/C=C(\C#N)C(=O)Nc1c(C)n(C)n(-c2ccccc2)c1=O -19.8%
O=[N+]([O-])c1ccc(/C=N/NC(=S)Nc2ccccc2F)o1 21.4%
CC(C)(C)c1ccc(/C=N/Nc2ccc(C(=O)O)cc2)cc1 -5.73%
O=C(NNc1c2ccccc2nc2ccccc12)c1ccc(O)cc1 -29.7%
O=c1[nH]c2ccc(N/C(=N/S(=O)(=O)c3ccccc3)c3ccccc3)cc2[nH]1 30.2%

Source: PubChem BioAssay AID624305 (National Center for Advancing Translational Sciences (NCATS), 2012)
